Assay outcomes as filed in PubChem.
A selection: hits, their analogues and other compounds. The true share with any hit is near 2.6%.
Cruzain noTriton: cruzain (T. cruzi) inhibition without detergent | purified cruzain, Z-FR-AMC fluorescence, no detergent | 200,000 tested, 2.3% active | Potency, µM, inactives show max response, negative = inhibition, usual class: inhibitors;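 note: plate controls were enzyme without inhibitor for no effect and buffer without enzyme for full effect; nearly all actives have a fitted effect of over 40% in size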
Target sequence (P25779 123-467 limits assumed): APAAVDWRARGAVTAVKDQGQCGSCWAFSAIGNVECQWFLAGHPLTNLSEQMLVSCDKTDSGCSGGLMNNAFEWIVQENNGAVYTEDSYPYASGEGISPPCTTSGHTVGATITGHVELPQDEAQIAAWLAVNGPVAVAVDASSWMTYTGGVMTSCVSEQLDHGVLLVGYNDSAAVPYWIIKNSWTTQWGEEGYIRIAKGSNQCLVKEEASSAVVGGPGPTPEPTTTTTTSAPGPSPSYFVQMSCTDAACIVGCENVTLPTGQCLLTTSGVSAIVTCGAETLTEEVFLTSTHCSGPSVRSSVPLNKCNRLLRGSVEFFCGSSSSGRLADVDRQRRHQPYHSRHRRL
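Purified cruzain at 1.5 nM, pre-incubated 15 min with compound at room temperature in 100 mM sodium acetate pH 5.5, 5 mM DTT, 0.00005% Triton X-100. Reaction started with 2 uM Z-FR-AMC; AMC fluorescence increase over 60 s gives rate.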
Cruzain Triton: inhibitors of Trypanosoma cruzi cruzain with detergent; purified cruzain, Z-FR-AMC fluorescence, 0.01% Triton; Potency, µM, without a hit: max response, negative = inhibition, usual class: inhibitors; 200,000 tested, 0.43% active; AID 1478;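 note: plate controls were neutral wells for no effect and buffer without enzyme for full effect; nearly all actives have a fitted effect of over 40% in size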
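Steps: dispense cruzain (1.5 nM final) in acetate buffer pH 5.5 with DTT and 0.01% Triton X-100; pin-transfer compounds; incubate 15 min RT; add Z-FR-AMC (2 uM final); read fluorescence every 30 s, using the 60 s intensity change.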
* hit, by the source's call; ? = inconclusive. Calls come from the whole dose curve; as a rule, active = well fitted curve in the direction sought with a large enough effect; inconclusive = small, poorly fitted or top-dose-only effect, or another doubt; inactive = no such curve, though single readings can be large; an effect the other way counts as inactive or inconclusive. Potency is the fitted concentration of half-maximal effect.

SMILES | Cruzain noTriton | Cruzain Triton
CC(OC(=O)c1c2c(nc3ccccc13)/C(=C\c1ccc3c(c1)OCO3)CCC2)C(=O)Nc1ccc(S(N)(=O)=O)cc1 (stereo not given) | 15.8µM* | -0.2%
CCn1c(=O)n(-c2ccc(F)c(Cl)c2)c(=O)c2c3c(sc21)CN(C(C)=O)CC3 | 8.9% | -3.5%
Cc1ccc(Cl)c(OCC(=O)Nc2ccc3c(c2)OCCO3)c1 | -6.3% | -1.1%
N#Cc1ccc(-c2csc(NC(=O)c3ccc(S(=O)(=O)N4CCc5ccccc5C4)cc3)n2)cc1 | 6.31µM* | -2.2%
COc1ccc(CNC(=O)CCn2cccn2)cc1 | -0.9% | 0.4%
CCc1ccc(NC(=O)Cn2c(=O)c(-c3ccccc3NC(C)=O)nc3ccccc32)cc1 | -20.9% | -2.0%
O=C(Nc1nc(C2C3CC4CC(C3)CC2C4)cs1)c1cc2cc([N+](=O)[O-])ccc2oc1=O (stereo not given) | 25.1µM* | -2.1%
COc1cc(Cl)c(C)cc1NC(=O)CC(c1ccc(F)cc1)N1Cc2ccccc2C1=O (stereo not given) | 2.8% | -3.9%
Cc1ccc(NC(=O)Nc2nnc(Cc3ccc([N+](=O)[O-])cc3)s2)cc1 | -19.5% | 0.1%
CCOc1ccc(CCNC(=O)Cn2c(-c3cccs3)cc3cc(F)ccc32)cc1OCC | 15.2% | -3.5%
CC(=O)N1CCCc2cc(S(=O)(=O)N3CCCCC3)ccc21 | -9.1% | -0.9%
COc1ccc(C(=N/O)/C(=N/O)c2ccc(OC)cc2)cc1 | -5.2% | -2.6%
Cn1cc(/C=N/n2cnc3scc(-c4ccc(Cl)cc4)c3c2=O)c2ccccc21 | 25.1µM* | -3.7%
CCOC(=O)C1CCN(C(=O)Nc2ccc3nc(-c4ccco4)c(-c4ccco4)nc3c2)CC1 | ? | 14.1µM*
CCC1CN(C(=O)N2CCC(C(=O)NCCc3cc(OC)ccc3OC)CC2)c2ccccc2O1 (stereo not given) | -24.0% | -7.0%
Cc1cccc(-n2c(N)cc(=O)nc2SCC(=O)Nc2nnc(C)s2)c1 | 25.1µM* | ?
Cc1ccc(C)c(CN2C(=O)C3(OCCCO3)c3ccccc32)c1 | -2.7% | -6.2%
CCCCN(C)CCNC(=O)C1CCN(c2nc3ccc(CC)cc3s2)CC1 | 3.4% | -5.8%
CCOC(=O)c1sc(NC(=O)c2ccccc2OC)nc1C | 5.1% | -5.8%
Cc1ccc(C2C(/C=C3/SC(=S)NC3=O)=C(c3cccs3)Oc3ccccc32)cc1 (stereo not given) | 7.94µM* | -2.4%
CC(=O)NCCNc1nc2c(-c3cccc(C)c3)nnn2c2ccc(Cl)cc12 | 4.7% | -0.3%
Cc1cccc(CN2C(=O)c3ccccc3Sc3ccc(C(=O)NC4CCCCC4)cc32)c1 | 12.6µM* | 1.0%
COc1cccc(-c2ccc3c(N)c(C(=O)c4ccc(Br)cc4)sc3n2)c1 | 7.94µM* | -2.6%
Cc1ccc(CNC(=O)c2ccc3nc4[nH]c5ccccc5c4nc3c2)cc1 | 25.1µM* | -5.8%
Cc1ccc(N2C(=O)CS(=O)(=O)C23C(=O)N(Cc2ccc(Cl)cc2)c2ccccc23)cc1C (stereo not given) | 12.6µM* | -2.7%
SMILES | Cruzain noTriton | Cruzain Triton
COc1ccc(-c2cc(C(=O)Nc3ccccc3SC)no2)cc1 | 5.01µM* | 4.5%
COc1ccc(NC(=O)c2c(Nc3ccccc3)sc(C(=O)c3ccc(F)cc3)c2N)cc1 | 10µM* | -7.9%
Fc1ccc(-c2ccc(CNCCSc3nnnn3-c3ccccc3)o2)cc1 | -10.2% | 1.4%
CCCCC/C=C\C/C=C\CC1OC1C/C=C\CCCC(=O)O (stereo not given) | 1.7% | 0.2%
CN(C)S(=O)(=O)c1ccc(C(=O)Nc2ccc(-n3nncc3-c3ccccc3)cc2)cc1 | -15.9% | -0.3%
Cc1ccc2nc(-c3ccc(NC(=O)CSc4ccccc4)cc3)[nH]c2c1 | ? | 10µM*
CN(CCOc1ccc(C[C@H](Nc2ccccc2C(=O)c2ccccc2)C(=O)O)cc1)c1ccccn1 | ? | -6.1%
CCOc1cccc(NC(=O)CSc2nc(C)c3c(c2C#N)CCCC3)c1 | 7.94µM* | 4.3%
O=C(Nc1ccc(Cl)cc1C(=O)c1ccccc1)c1ccccc1 | -16.6% | 1.0%
COc1ccc(NC2C[C@H]3CCCC(=O)N4CC[C@@H](C2)[C@@H]34)cc1 (stereo not given in full) | -0.3% | 0.5%
Cc1cc(OCc2ccc(C(=O)n3cccn3)o2)ccc1Cl | ? | 7.94µM*
Cc1nn(C(=O)c2ccccc2)c(C)c1S(=O)(=O)N1CCCCCC1 | -1.6% | -1.1%
COC(=O)CSc1nnc(NC(=O)/C=C\c2ccc3c(c2)OCO3)s1 | -11.8% | 1.9%
COc1ccc(-n2c(=O)c3c4c(sc3n(Cc3ccc(C)cc3C)c2=O)CCC4)c(OC)c1 | 7.4% | -4.8%
COc1ccc2cc3cc(C(=O)NCCc4ccc(OC)c(OC)c4)oc3nc2c1 | ? | -16.3%
Clc1ccc2c(c1)N(CCCN1CCCC13CCCCC3)c1ccccc1S2 | 7.3% | -0.6%
Cc1ccc(NS(=O)(=O)c2cccc(C(=O)N/N=C/c3ccc4c(c3)OCCO4)c2)c(C)c1 | 6.31µM* | -13.2%
CC1=C(C(=O)Nc2cccnc2)C(c2ccccc2)n2nc(SCc3ccccc3F)nc2N1 (stereo not given) | 9.6% | 4.1%
[N-]=[N+]=NC[C@@H]1O[C@@H](n2cnc3c(N)ncnc32)[C@@H]2O[C@@H]21 | 11.2% | 4.0%
CCCc1ccc(-c2cc(C(=O)N/N=C/c3ccc([N+](=O)[O-])o3)c3ccccc3n2)cc1 | 15.8µM* | -2.2%
COc1ccc(CNC(=O)COC(=O)c2cc(-c3ccc(Cl)s3)nc3ccccc23)cc1 | -18.0% | 3.9%
O=C(Nc1ccc(F)cc1)Nc1ccc(Cl)cn1 | -18.2% | 2.2%
c1ccc2c(c1)[nH]c1ccccc12 | 0.1% | -6.3%
Cc1cc(NC(=O)CSc2nc3cc(Cl)ccc3s2)no1 | 10µM* | 1.4%
O=C(COC(=O)c1ccc2c(c1)C(=O)N(c1cccc3ncccc13)C2=O)c1ccc(Cl)cc1 | ? | -3.6%
SMILES | Cruzain noTriton | Cruzain Triton
CC1CN(C(=O)N2CCC(C(=O)NCCCc3ccccc3)CC2)c2cc(Cl)ccc2O1 (stereo not given) | -5.1% | -4.8%
Cc1cc(Cl)ccc1OCC(=O)Nc1c(C(=O)c2ccccc2)oc2ccccc12 | -3.0% | -0.6%
CCOC(=O)c1ccc(N2C(=O)c3n[nH]c(-c4cccs4)c3C2c2ccc(OCC)cc2)cc1 (stereo not given) | ? | -3.1%
N#Cc1cccc(CS(=O)(=O)c2ccccc2)c1 | -1.9% | 1.2%
CCOC(=O)Cn1c(-c2nonc2NC(=O)c2ccccc2F)nc2ccccc21 | 25.1µM* | -1.9%
COc1ccc(Cn2ccc3nc(C)c(C(=O)N4CCN(c5ccccc5F)CC4)cc3c2=O)cc1 | ? | -8.0%
O=C(NCc1ccccc1Cl)c1cnc2sc(N3CCCCC3)nn2c1=O | -0.4% | 1.9%
CNS(=O)(=O)c1cn(CC(=O)Nc2ccc(OC)cc2OC)cc1S(=O)(=O)NC | 2.1% | -1.8%
O=C(Oc1ccc([N+](=O)[O-])cc1)c1cccnc1 | 9.1% | -3.7%
COc1ccc(N2C(=O)CS(=O)(=O)C23C(=O)N(Cc2c(F)cccc2Cl)c2ccccc23)cc1 (stereo not given) | 7.94µM* | -3.2%
Cc1cc(-n2c(C)cc(C(=O)CN3C(=O)NC4(CCCCC4C)C3=O)c2C)no1 (stereo not given) | -29.5% | 5.5%
O=C(O)CSc1nnc(-c2cccs2)n1-c1ccc(Cl)cc1 | -8.1% | -2.1%
COc1ccc(N2C(=O)CCSC23C(=O)N(Cc2ccc(F)cc2)c2ccccc23)cc1 (stereo not given) | 6.5% | -3.8%
COc1ccc(CN2C(=O)N(c3ccc(F)cc3)C(=O)C2CC(=O)Nc2cc(OC)cc(OC)c2)cc1 (stereo not given) | 4.8% | -4.0%
Cc1nc(SCC(=O)Nc2ccc3c(c2)OCO3)c(C#N)c2c1CCCC2 | -9.1% | -0.5%
O=C(Nc1ccc(-c2cn3ccccc3n2)cc1)c1ccco1 | -6.4% | -8.3%
COc1ccc(C(=O)NCc2nnc(SCC(=O)Nc3ccccc3)n2-c2ccccc2)cc1 | 12.9% | 1.2%
